Screens as filed in PubChem.
In the library only some 9% were active in any assay of this set; here they are far more common.
ALDH1A1 inh – qHTS Assay for Inhibitors of Aldehyde Dehydrogenase 1 (ALDH1A1) | AID 1030, 2008 | Potency, µM (titrated, usually from 75.3 µM), for inactives: at the highest dose activity, negative = inhibition, usual class: inhibitors | Aldehyde dehydrogenase 1A1 (Homo sapiens), P00352 | Purified ALDH1A1, NADH fluorescence, propionaldehyde substrate | actives 7.3% (n = 220,000);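 also: potency is read from the fitted curve at half-maximal effect; plate controls were no enzyme wells and a reference inhibitor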
HPGD block – qHTS Assay for Inhibitors of HPGD (15-Hydroxyprostaglandin Dehydrogenase). actives 4.3% (n = 150,000). purified HPGD, NADH fluorescence kinetic, PGE2 substrate. Potency, µM, inactives show at the top dose activity change, negative = inhibition, most hits filed as inhibitors. 15-hydroxyprostaglandin dehydrogenase [NAD(+)] (Homo sapiens), P15428; also: potency is read from the fitted curve at half-maximal effect
Target sequence (P15428 whole entry, looked up): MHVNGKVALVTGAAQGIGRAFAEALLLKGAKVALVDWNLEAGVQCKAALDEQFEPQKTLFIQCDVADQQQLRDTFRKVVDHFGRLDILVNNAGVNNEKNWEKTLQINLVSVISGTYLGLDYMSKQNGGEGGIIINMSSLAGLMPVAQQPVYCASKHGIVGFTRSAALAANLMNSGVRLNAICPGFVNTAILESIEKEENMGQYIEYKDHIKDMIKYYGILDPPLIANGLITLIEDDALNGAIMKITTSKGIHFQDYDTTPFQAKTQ
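NADH formation kinetics: reaction with 30 uM PGE2 and 1 mM NAD+ (final), 20 nM enzyme, Tris-HCl pH 8 with Tween 20, after 15 min compound preincubation at room temperature. Fluorescence change, last versus first of five reads.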
IMPase cell inh – qHTS Assay for Identifying the Cell-Membrane Permeable IMPase Inhibitors. CHO-M1 cells, IP1 accumulation, HTRF TR-FRET ratio. inhibition (IP1 accumulation), % at 46.1 µM. 120,000 tested, under 10 active; active = well fitted curve in the direction sought with a large enough effect in the signal ratio, not every such curve was filed as active; inconclusive = small, poorly fitted or top-dose-only effect, or a change in a side signal; inactive = no such curve, though single readings can be large or run the other way; the % refers to the signal ratio;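 also: cells stimulated with carbachol in lithium chloride buffer; plate controls were DMSO basal wells for no effect and reference inhibitor wells for full effect; higher means more IMPase inhibition seen as more IP1 and lower FRET ratio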
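In this qHTS, compounds (final up to 46 uM) act on CHO-M1 cells that are then activated through the M1 receptor with carbachol, in pH 7.4 buffer containing 50 mM LiCl, for 30 min. IP1 accumulation is quantified by the IP-One immunoassay.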
Active calls of the source: *; ? = inconclusive; nt = no result shown; [ ] = remark or other dose. Unless noted, calls follow the shape of the dose curve; as a rule, active = well fitted inhibition curve with a large enough effect (not every such curve was filed as active); inconclusive = small, poorly fitted or top-dose-only effect, or another doubt; inactive = no such curve, though single readings can be large or run the other way. Unless noted, % is scaled to controls: 0 for no effect and ±100 for the full control effect.

SMILES	ALDH1A1 inh	HPGD block	IMPase cell inh
O=C(C1=C[C@@H](c2ccc(Br)cc2)C[C@@H](OCc2ccc(CO)cc2)O1)N1CCN(Cc2ccc3c(c2)OCO3)CC1	5%	nt	nt
NNC(=O)COc1ccc(C(F)(F)F)cc1	21%	nt	nt
O=C(O)CCn1cnc2c(=S)nc[nH]c21	-12%[13.5 µM]	0%	nt
CCOC(=O)N1CCN(C2CC(=O)N(c3ccc(C)cc3)C2=O)CC1 (stereo not given)	?	-1%	-1
O=C(C1CC(c2ccc(F)cc2)=NO1)N1CCCc2ccccc21 (stereo not given)	3%	-8%	7
N#CC1=C(N)C(C#N)(C#N)C(c2cccnc2)C2CN(C(=O)OCc3ccccc3)CC=C12 (stereo not given)	?	-18%	-7
Cc1ccc(S(=O)(=O)Cn2nnnc2CN2CCOCC2)cc1	-15%	-3%	8
CCc1ccc(CCC(=O)Nc2nnc(CC)s2)o1	-1%	-2%	8
CCCCCOc1ccc(/C=C/C(=O)Nc2sc3c(c2C(=O)OCC)CCC3)cc1OC	nt	nt	-2
CCc1cc2ccc(C)cc2nc1SCC(=O)N1CCN(C(=O)c2ccco2)CC1	10µM*	?	11
Cc1ccc(NC(=O)CCn2c(=S)oc3ccccc32)cc1	-2%	nt	nt
Fc1ccccc1CSc1ncnc2sc3c(c12)CCCC3	?	-17%	nt
O=C(CC1(O)C(=O)N(Cc2ccccc2Cl)c2ccccc21)c1ccco1 (stereo not given)	1.3µM*	-1%	3
Cc1cccc(NCCC(=O)c2ccc([N+](=O)[O-])cc2)c1C	0.18µM*	nt	nt
O=C(COC(=O)c1ccc(NS(=O)(=O)c2cccs2)cc1)Nc1nc2c(F)c(F)c(F)cc2s1	0%	nt	nt
C#CCn1cc(/C=N/NC(=O)COc2cccc3cccnc23)c2ccccc21	10µM*	-21%	nt
C[C@@]12CCC(=O)C=C1CC[C@H]1C2[C@@H](O)C[C@]2(C)[C@@H]1CC[C@@]2(O)C(=O)CO (stereo not given in full)	6%[13.5 µM]	-2%	nt
CCNC(=S)Nc1cc(-c2ccc(Cl)cc2)[nH]n1	1.3µM*	nt	nt
O=S(=O)(c1ccccc1)N1CCC2(CCN(Cc3ccncc3)CC2)CC1	-16%	-8%	nt
Cc1ccccc1OCCN1C(=O)c2ccccc2C1=O	8%	28µM*	0
Cc1c(Cl)ccc(S(=O)(=O)N2CCN=C2c2ccccc2)c1Cl	4%	-13%	nt
COc1ccccc1NS(=O)(=O)c1ccc(O)c(C(=O)OCC(=O)N2c3ccccc3CC2C)c1 (stereo not given)	7.9µM*	nt	nt
O=C(c1cc(-c2ccccc2)on1)N1CCCc2ccccc21	14µM*	nt	nt
Cc1ccc(C(=O)Nc2cccc(-c3cnc4ccccc4n3)c2)cc1	12%	-6%	5
CC(C)Sc1nc2sc3c(c2c(=O)n1Cc1ccccc1)CCCC3	nt	nt	-5
SMILES	ALDH1A1 inh	HPGD block	IMPase cell inh
COc1ccc(-c2ccc(SCC(=O)NCc3ccco3)nn2)cc1	2%	-16%	7
CC1(C)CC(=O)C2=C(C1)N(c1cccnc1)C(N)=C(C#N)C2c1cccs1 (stereo not given)	22µM*	-26%	nt
Cc1oc2cc(OCc3cnn(-c4ccccc4)c3)ccc2c(=O)c1Oc1ccccc1F	5µM*	-18%	nt
CCOc1ccc2nc(SCC(=O)NC(=O)NCc3ccco3)sc2c1	5%	-23%	8
COc1ccc(CCNC2CC(=O)N(N(C)C)C2=O)cc1OC (stereo not given)	-15%	nt	nt
COc1ccc(C(=O)N2CCCC(c3ccccc3)C2)cc1 (stereo not given)	?	16µM*	15
Cc1ccccc1C(=O)NCC(=O)NNC(=S)NC(=O)c1ccccc1	?	-19%	nt
Cc1ccc(N/N=C/c2c(C)c(C#N)c(=O)n(C)c2O)cc1C	0.79µM*	nt	nt
C=CCn1c(SCC(=O)N2CCN(c3ccc(F)cc3)CC2)nnc1-c1ccco1	2%	-3%	-1
Cc1ccc(/C=C2\SC(N3CCCC3)=NC2=O)cc1	12%	nt	nt
C(=C\c1ccccc1)/CSc1nnc(-c2ccncc2)n1Cc1ccco1	?	-19%	5
COc1cc(S(=O)(=O)NCc2cccnc2)ccc1F	2%	-4%	-4
S=C(NCc1ccco1)Nc1ccc(Cl)cc1Cl	-1%	28µM*	nt
COc1ccc(N2CCN(C(=O)C3CC(O)CN3S(=O)(=O)c3ccc([N+](=O)[O-])cc3)CC2)cc1 (stereo not given)	11%	-2%	nt
C/C(=N\NC(=O)c1cccs1)c1ccc2c(c1)OCO2	2%	nt	nt
Cc1cc(OCC(=O)Nc2ccncc2)ccc1[N+](=O)[O-]	10µM*	nt	nt
CCOc1ccc(NC(=O)CN2CCN(CC(=O)Nc3ccc(Cl)c(C(F)(F)F)c3)CC2)cc1	13µM*	-17%	-4
